Records with an inconclusive call do not appear. Where a call stands in place of a potency, no number is given. Calls of active or inactive are those of the source. Unless noted, the call rests on the fitted dose curve; in most records, active means well fitted cell-killing curve with a large enough effect in the repeat runs; inconclusive means weak or mixed curves, or effect the other way; inactive means no such curve, though single readings can be large or run the other way.
biological target: Vitamin D3 receptor (Homo sapiens) (UniProt P11473); assay: qHTS assay to identify small molecule agonists of the vitamin D receptor (VDR) signaling pathway (AID 743222; calls by dose curve); details: HEK293T VDR-UAS-bla, beta-lactamase FRET ratio, 16 h; series mostly up to 63.5 µM; activation: at the top concentration
Sequence (P11473 whole entry, looked up): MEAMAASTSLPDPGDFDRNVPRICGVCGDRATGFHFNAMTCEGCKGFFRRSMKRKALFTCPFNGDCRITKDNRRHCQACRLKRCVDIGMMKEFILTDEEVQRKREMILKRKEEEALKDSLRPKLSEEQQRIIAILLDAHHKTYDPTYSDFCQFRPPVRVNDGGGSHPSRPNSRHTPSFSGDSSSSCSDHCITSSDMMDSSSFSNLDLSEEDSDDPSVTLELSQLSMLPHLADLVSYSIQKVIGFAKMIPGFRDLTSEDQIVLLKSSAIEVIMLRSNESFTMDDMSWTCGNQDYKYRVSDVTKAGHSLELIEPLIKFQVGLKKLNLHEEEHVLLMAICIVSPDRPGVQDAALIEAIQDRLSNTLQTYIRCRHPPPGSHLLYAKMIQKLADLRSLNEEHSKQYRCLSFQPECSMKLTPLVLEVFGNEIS
Method in brief: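 VDR-bla cells, 2,000/well; 4 h preincubation 37C; cpd (DMSO) 16 h; LiveBLAzer B/G substrate 2 h RT; fluorescence intensity read.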

Q: With `Cc1cccc2ccccc12` as the compound, how does the outcome read?
A: inactive

Q: Which outcome does the source give for `O=C(O)Cc1cccc2ccccc12` here?
A: inactive

Q: With `O=C(O)CN(CC(=O)O)CC(=O)O` as the compound, how does the outcome read?
A: inactive

Q: For `COc1cc(O)c(C(=O)c2ccccc2)cc1S(=O)(=O)O`, which outcome is on record?
A: inactive

Q: With `CCCCCCCCCCCCCC(=O)OC(C)C` as the compound, how does the outcome read?
A: inactive

Q: With `COc1cc(C=O)ccc1O` as the compound, how does the outcome read?
A: inactive

Q: With `CC(O)COc1ccccc1` (centres undefined) as the compound, how does the outcome read?
A: inactive

Q: Which outcome does the source give for `O=C1CCCCCN1` here?
A: inactive

Q: For `CC(=O)c1ccc(S(=O)(=O)NC(=O)NC2CCCCC2)cc1`, which outcome is on record?
A: inactive

Q: With `Cn1cnc2c1c(=O)[nH]c(=O)n2C` as the compound, how does the outcome read?
A: inactive

Q: Which outcome does the source give for `COC(=O)C1CCC(C(=O)OC)CC1` (centres undefined) here?
A: inactive

Q: With `O=C(OCc1ccccc1)c1ccccc1` as the compound, how does the outcome read?
A: inactive

Q: Which outcome does the source give for `COc1ccccc1O` here?
A: inactive

Q: With `CCOC(=O)C(C)(C)Oc1ccc(Cl)cc1` as the compound, how does the outcome read?
A: inactive

Q: For `c1ccc2[nH]c(-c3cscn3)nc2c1`, which outcome is on record?
A: inactive

Q: For `NC(=O)c1ccc([N+](=O)[O-])cc1Cl`, which outcome is on record?
A: inactive

Q: For `Cc1c(N(C)C)c(=O)n(-c2ccccc2)n1C`, which outcome is on record?
A: inactive

Q: Which outcome does the source give for `Cc1ccc(O)c(-n2nc3ccccc3n2)c1` here?
A: inactive

Q: Which outcome does the source give for `COCCOCCOC` here?
A: inactive

Q: For `CC(C)CC(C)CC(O)CC(C)C` (centres undefined), which outcome is on record?
A: inactive

Q: Which outcome does the source give for `Oc1cccc(O)c1` here?
A: inactive

Q: With `CCCCCCCCCCCCCCCCCC(=O)OCC(O)CO` (centres undefined) as the compound, how does the outcome read?
A: inactive

Q: Which outcome does the source give for `COCC(C)N` (centres undefined) here?
A: inactive

Q: For `CCn1cc(C(=O)O)c(=O)c2ccc(C)nc21`, which outcome is on record?
A: inactive

Q: Which outcome does the source give for `C=CCOC(=O)CC(C)C` here?
A: inactive

Q: With `COC(=O)c1ccc(C=O)cc1` as the compound, how does the outcome read?
A: inactive

biological target: Vitamin D3 receptor (Homo sapiens) (UniProt P11473); assay: qHTS assay to identify small molecule antagonists of the vitamin D receptor (VDR) signaling pathway (AID 743223; active means well fitted inhibition curve with a large enough effect in the signal ratio in the repeat runs, not every such curve was filed as active; the % refers to the signal ratio); details: VDR-UAS-bla HEK293T, beta-lactamase FRET ratio, 16 h; series mostly up to 61 µM; activity change, negative = inhibition: at the top concentration
Method in brief: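 Reporter line VDR-bla; stimulus 1alpha,25-(OH)2 vitamin D3, 3 nM final; compound co-addition, 16 h 37C/5% CO2; LiveBLAzer B/G substrate 2 h RT; fluorescence intensity.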

Q: Which Potency does the source give for `Cc1cccc2ccccc12` here?
A: inactive

Q: With `O=C(O)Cc1cccc2ccccc12` as the compound, how does the Potency read?
A: inactive

Q: With `O=C(O)CN(CC(=O)O)CC(=O)O` as the compound, how does the Potency read?
A: inactive

Q: For `COc1cc(O)c(C(=O)c2ccccc2)cc1S(=O)(=O)O`, which Potency is on record?
A: inactive

Q: For `CCCCCCCCCCCCCC(=O)OC(C)C`, which Potency is on record?
A: inactive

Q: Which Potency does the source give for `COc1cc(C=O)ccc1O` here?
A: inactive

Q: With `CC(O)COc1ccccc1` (centres undefined) as the compound, how does the Potency read?
A: inactive

Q: With `O=C1CCCCCN1` as the compound, how does the Potency read?
A: inactive

Q: Which Potency does the source give for `CC(=O)c1ccc(S(=O)(=O)NC(=O)NC2CCCCC2)cc1` here?
A: inactive

Q: Which Potency does the source give for `Cn1cnc2c1c(=O)[nH]c(=O)n2C` here?
A: inactive

Q: Which Potency does the source give for `COC(=O)C1CCC(C(=O)OC)CC1` (centres undefined) here?
A: inactive

Q: For `O=C(OCc1ccccc1)c1ccccc1`, which Potency is on record?
A: inactive

Q: For `COc1ccccc1O`, which Potency is on record?
A: inactive

Q: With `CCOC(=O)C(C)(C)Oc1ccc(Cl)cc1` as the compound, how does the Potency read?
A: inactive

Q: With `c1ccc2[nH]c(-c3cscn3)nc2c1` as the compound, how does the Potency read?
A: inactive

Q: Which Potency does the source give for `NC(=O)c1ccc([N+](=O)[O-])cc1Cl` here?
A: inactive

Q: For `Cc1c(N(C)C)c(=O)n(-c2ccccc2)n1C`, which Potency is on record?
A: inactive

Q: With `Cc1ccc(O)c(-n2nc3ccccc3n2)c1` as the compound, how does the Potency read?
A: inactive

Q: Which “activity change, negative = inhibition” value does the source give for `COCCOCCOC` here?
A: 6.91% (inactive)

Q: With `Oc1cccc(O)c1` as the compound, how does the Potency read?
A: inactive

Q: For `CCCCCCCCCCCCCCCCCC(=O)OCC(O)CO` (centres undefined), which Potency is on record?
A: inactive

Q: Which “activity change, negative = inhibition” value does the source give for `COCC(C)N` (centres undefined) here?
A: 1.35% (inactive)

Q: With `CCn1cc(C(=O)O)c(=O)c2ccc(C)nc21` as the compound, how does the Potency read?
A: inactive

Q: Which “activity change, negative = inhibition” value does the source give for `C=CCOC(=O)CC(C)C` here?
A: 21.7% [at 78.8 µM] (inactive)

Q: With `COC(=O)c1ccc(C=O)cc1` as the compound, how does the Potency read?
A: inactive

tested on: not listed separately; assay: qHTS assay to identify small molecule agonists of the vitamin D receptor (VDR) signaling pathway - cell viability counter screen (AID 743224); details: VDR-bla HEK293T viability, CellTiter-Glo luminescence, 16 h; series mostly up to 62.6 µM; activity change, negative = cytotoxicity: at the top concentration; further: nearly all actives have a fitted effect of over 50% in size
Method in brief: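 Luminescence from CellTiter-Glo, read after 30 min at room temperature, reports viability of VDR-bla cells treated with compounds for 16 h at 37C in the wells used for the beta-lactamase FRET read.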

Q: Which Potency does the source give for `Cc1cccc2ccccc12` here?
A: inactive

Q: With `O=C(O)Cc1cccc2ccccc12` as the compound, how does the Potency read?
A: inactive

Q: Which Potency does the source give for `O=C(O)CN(CC(=O)O)CC(=O)O` here?
A: inactive

Q: With `COc1cc(O)c(C(=O)c2ccccc2)cc1S(=O)(=O)O` as the compound, how does the Potency read?
A: inactive

Q: With `CCCCCCCCCCCCCC(=O)OC(C)C` as the compound, how does the Potency read?
A: inactive

Q: Which Potency does the source give for `COc1cc(C=O)ccc1O` here?
A: inactive

Q: With `CC1=NN(c2ccccc2)C(=O)C1` as the compound, how does the Potency read?
A: inactive

Q: For `C[C@]12C[C@H](O)[C@H]3[C@@H](CCC4=CC(=O)CC[C@@]43C)[C@@H]1CC[C@@H]2C(=O)CO`, which Potency is on record?
A: inactive

Q: Which Potency does the source give for `CCCCC/C(C=O)=C\c1ccccc1` here?
A: inactive

Q: For `CC(O)COc1ccccc1` (centres undefined), which Potency is on record?
A: inactive

Q: Which Potency does the source give for `O=C1CCCCCN1` here?
A: inactive

Q: For `CC(=O)c1ccc(S(=O)(=O)NC(=O)NC2CCCCC2)cc1`, which Potency is on record?
A: inactive

Q: With `Cn1cnc2c1c(=O)[nH]c(=O)n2C` as the compound, how does the Potency read?
A: inactive

Q: For `COC(=O)C1CCC(C(=O)OC)CC1` (centres undefined), which Potency is on record?
A: inactive

Q: Which Potency does the source give for `O=C(OCc1ccccc1)c1ccccc1` here?
A: inactive

Q: With `COc1ccccc1O` as the compound, how does the Potency read?
A: inactive

Q: With `CCOC(=O)C(C)(C)Oc1ccc(Cl)cc1` as the compound, how does the Potency read?
A: inactive

Q: Which Potency does the source give for `c1ccc2[nH]c(-c3cscn3)nc2c1` here?
A: inactive

Q: For `NC(=O)c1ccc([N+](=O)[O-])cc1Cl`, which Potency is on record?
A: inactive

Q: Which Potency does the source give for `Cc1c(N(C)C)c(=O)n(-c2ccccc2)n1C` here?
A: inactive

Q: For `Cc1ccc(O)c(-n2nc3ccccc3n2)c1`, which Potency is on record?
A: inactive

Q: For `COCCOCCOC`, which Potency is on record?
A: inactive

Q: For `CC(C)CC(C)CC(O)CC(C)C` (centres undefined), which Potency is on record?
A: inactive

Q: For `Oc1cccc(O)c1`, which Potency is on record?
A: inactive

Q: For `CCCCCCCCCCCCCCCCCC(=O)OCC(O)CO` (centres undefined), which Potency is on record?
A: inactive

Q: With `COCC(C)N` (centres undefined) as the compound, how does the “activity change, negative = cytotoxicity” value read?
A: 13.8% (inactive)

Q: Which Potency does the source give for `CCn1cc(C(=O)O)c(=O)c2ccc(C)nc21` here?
A: inactive

Q: Which Potency does the source give for `C=CCOC(=O)CC(C)C` here?
A: inactive

Q: With `COC(=O)c1ccc(C=O)cc1` as the compound, how does the Potency read?
A: inactive

tested on: not listed separately; assay: qHTS assay to identify small molecule antagonists of the vitamin D receptor (VDR) signaling pathway - cell viability counter screen (AID 743225); details: VDR-bla HEK293T viability, CellTiter-Glo luminescence, 16 h; series mostly up to 61 µM; viability change, negative = cytotoxic: at the top concentration; further: nearly all actives have a fitted effect of over 50% in size
Method in brief: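 Parallel cytotoxicity test: VDR-UAS-bla HEK 293T, 3 nM (final) 1-alpha,25-dihydroxyvitamin D3 with test compound, 16 h, 37C. Endpoint is CellTiter-Glo luminescence in the same wells.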

Q: For `Cc1cccc2ccccc12`, which outcome is on record?
A: inactive

Q: For `O=C(O)Cc1cccc2ccccc12`, which outcome is on record?
A: inactive

Q: For `O=C(O)CN(CC(=O)O)CC(=O)O`, which outcome is on record?
A: inactive

Q: With `COc1cc(O)c(C(=O)c2ccccc2)cc1S(=O)(=O)O` as the compound, how does the outcome read?
A: inactive

Q: For `CCCCCCCCCCCCCC(=O)OC(C)C`, which outcome is on record?
A: inactive

Q: For `COc1cc(C=O)ccc1O`, which outcome is on record?
A: inactive

Q: Which outcome does the source give for `CC1=NN(c2ccccc2)C(=O)C1` here?
A: inactive

Q: With `C[C@]12C[C@H](O)[C@H]3[C@@H](CCC4=CC(=O)CC[C@@]43C)[C@@H]1CC[C@@H]2C(=O)CO` as the compound, how does the outcome read?
A: inactive

Q: With `CCCCC/C(C=O)=C\c1ccccc1` as the compound, how does the outcome read?
A: inactive

Q: For `CC(O)COc1ccccc1` (centres undefined), which outcome is on record?
A: inactive

Q: With `O=C1CCCCCN1` as the compound, how does the outcome read?
A: inactive

Q: Which outcome does the source give for `CC(=O)c1ccc(S(=O)(=O)NC(=O)NC2CCCCC2)cc1` here?
A: inactive

Q: Which outcome does the source give for `Cn1cnc2c1c(=O)[nH]c(=O)n2C` here?
A: inactive

Q: Which outcome does the source give for `COC(=O)C1CCC(C(=O)OC)CC1` (centres undefined) here?
A: inactive

Q: Which outcome does the source give for `O=C(OCc1ccccc1)c1ccccc1` here?
A: inactive

Q: Which “viability change, negative = cytotoxic” value does the source give for `COc1ccccc1O` here?
A: -0.118% [at 78.8 µM] (inactive)

Q: Which outcome does the source give for `CCOC(=O)C(C)(C)Oc1ccc(Cl)cc1` here?
A: inactive

Q: For `c1ccc2[nH]c(-c3cscn3)nc2c1`, which outcome is on record?
A: inactive

Q: For `NC(=O)c1ccc([N+](=O)[O-])cc1Cl`, which “viability change, negative = cytotoxic” value is on record?
A: 12.9% (inactive)

Q: Which “viability change, negative = cytotoxic” value does the source give for `Cc1c(N(C)C)c(=O)n(-c2ccccc2)n1C` here?
A: -2.75% [at 78.8 µM] (inactive)

Q: For `Cc1ccc(O)c(-n2nc3ccccc3n2)c1`, which outcome is on record?
A: inactive

Q: For `COCCOCCOC`, which “viability change, negative = cytotoxic” value is on record?
A: -3.61% (inactive)

Q: Which “viability change, negative = cytotoxic” value does the source give for `CC(C)CC(C)CC(O)CC(C)C` (centres undefined) here?
A: 10.3% (inactive)

Q: For `Oc1cccc(O)c1`, which outcome is on record?
A: inactive

Q: Which outcome does the source give for `CCCCCCCCCCCCCCCCCC(=O)OCC(O)CO` (centres undefined) here?
A: inactive

Q: With `COCC(C)N` (centres undefined) as the compound, how does the outcome read?
A: inactive

Q: For `CCn1cc(C(=O)O)c(=O)c2ccc(C)nc21`, which outcome is on record?
A: inactive

Q: Which outcome does the source give for `C=CCOC(=O)CC(C)C` here?
A: inactive

Q: With `COC(=O)c1ccc(C=O)cc1` as the compound, how does the outcome read?
A: inactive

— PubChem BioAssay (Tox21)
